Values joined by “and” are separate entries in the source; they are usually repeats but may differ in a detail not shown here. Equal entries are not always repeated. Results filed as inconclusive are left out. Some compounds were tested as several samples or in several runs, with calls that do not always agree. Active and inactive are the calls of the source. Calls follow the shape of the dose curve; as a rule, active = well fitted activation curve with a large enough effect in the repeat runs; inconclusive = weak or mixed curves; inactive = no such curve, though single readings can be large or run the other way.
Target: Nuclear receptor subfamily 1 group I member 3 (Homo sapiens) (UniProt Q14994)
Sequence (Q14994 whole entry, looked up): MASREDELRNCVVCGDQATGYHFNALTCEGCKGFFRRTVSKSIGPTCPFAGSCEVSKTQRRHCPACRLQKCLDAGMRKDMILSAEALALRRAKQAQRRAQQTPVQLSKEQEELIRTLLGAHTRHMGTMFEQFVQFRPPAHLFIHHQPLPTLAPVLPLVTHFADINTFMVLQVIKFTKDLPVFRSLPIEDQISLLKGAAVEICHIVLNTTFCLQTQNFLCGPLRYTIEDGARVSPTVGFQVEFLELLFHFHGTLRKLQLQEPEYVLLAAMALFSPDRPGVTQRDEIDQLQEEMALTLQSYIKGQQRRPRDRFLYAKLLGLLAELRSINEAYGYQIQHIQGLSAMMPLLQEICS
Assay: qHTS assay to identify small molecule agonists of the constitutive androstane receptor (CAR) signaling pathway (AID 1224839); also: nearly all actives have a fitted effect of over 15% in size;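 as to activation: HepG2 cells stably carrying human CAR and a CYP2B6 luciferase reporter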
Details: HepG2 hCAR CYP2B6-luciferase, agonist mode, 24 h; series mostly up to 92.4 µM; activation: at the top concentration
Description: National Center for Advancing Translational Sciences [NCATS] NIH Chemical Genomics Center [NCGC] U.S. Environmental Protection Agency [EPA] National Institutes of Environmental Health Sciences [NIEHS] National Toxicology Program [NTP] Assay overview: The constitutive androstane receptor (CAR) is a nuclear receptor which regulates multiple drug metabolizing enzymes (DMEs) and transporters. Activating CAR will generally increase the transcription and subsequent translation of CYP2B6 and CYP3A4. These two DMEs represent about 50% of the drug metabolizing potential in the body. […] Recently, there have also been studies performed indicating CARs role in energy metabolism and cancer therapy. Therefore, inducing CARs activity could have a potential effect on diabetes and cancer. Identifying environmental toxins and compounds which modulate CAR, through the use of the Tox21 10K compound collection, will be an important step in determining the toxicity and potential therapeutic effects these factors will have on the human body.
Assay Protocol Summary: A double-stable (hCAR and CYP2B6-2.2kb) transfected cell line, derived from human hepatoma (HepG2) cells, was utilized for the duration of the quantitative high-throughput screens. The HepG2-CYP2B6-hCAR cells suspended in DMEM culture medium supplemented with 10% FBS, 5 ug/mL blasticidin, 0.5 mg/mL geneticin, 100 U/mL penicillin and 100 ug/mL streptomycin were dispensed at 2500 cells/4 uL/well in 1536-well white solid bottom plates using a Multidrop Combi. After the assay plates were incubated at 37 C/5% CO2 for 4 hrs, 23 nL of compounds at 15 concentrations (from 5-48 columns) or positive control (from 1 to 4 columns) were transferred to the assay plates using a Pintool station. One uL of PK11195, was added using a Flying Reagent Dispenser to generate a final concentration of 0.75 uM PK11195 inside each well. After a 24 hr incubation period at 37 C/5% CO2, four uL of ONE-Glo reagent was added into the assay plates using a Flying Reagent Dispenser. After a 30 min incubation period at room temperature, the luminescence intensity in the assay plates was measured using a ViewLux plate reader.
% is scaled to controls: 0 for no effect and ±100 for the full control effect; potency is read from the fitted curve at half-maximal effect.

SMILES	activation	Potency
N#CC1(N=NC2(C#N)CCCCC2)CCCCC1	1.18% (inactive)	
C[CH2][Hg][S]c1ccccc1C(=O)O		inactive
Clc1ccc(Cl)c(Cl)c1		inactive
CCCCC1C(=O)NC(=O)N(C2CCCCC2)C1=O (stereo not given)	-1.8% [at 42.5 µM] (inactive)	
O=P(OCC(Br)CBr)(OCC(Br)CBr)OCC(Br)CBr (stereo not given)	14.2% (inactive)	
CC(C)(C)NCC(O)c1ccccc1Cl (stereo not given)	-2.89% [at 42.5 µM] (inactive)	
Nc1ccccc1C(=O)OCC(O)CO (stereo not given)	1.04% [at 42.5 µM] (inactive)	
O=C=NC1CCCCC1	12.1% (inactive)	
CCCCNC(=O)OCC#CI		inactive
CC(=O)NNc1ccccc1	2.8% (inactive)	
CCCCC#N	-1.08% (inactive)	
C#C[C@]1(O)CC[C@H]2[C@@H]3CCC4=CC(=O)CCC4=C3C=C[C@@]21CC	2.35% [at 42.5 µM] (inactive)	
CCCC(C)(COC(N)=O)COC(=O)NC(C)C (stereo not given)		inactive
CC(C)(c1ccccc1)c1cc(-n2nc3ccccc3n2)c(O)c(C(C)(C)c2ccccc2)c1	0.979% [at 42.5 µM] (inactive)	
SCc1ccccc1	7.3% (inactive)	
O=CC=O	-1% (inactive)	
CCC(C)(C)O	-0.128% (inactive)	
CCCC1CCCCN1 (stereo not given)	0.0249% [at 42.5 µM] (inactive)	
CCCCCCCCCCCCCCCl	-1.4% (inactive)	
CCCCOC(=O)CCC(=O)OCCCC	2.59% (inactive)	

SMILES	activation	Potency
CC(Cl)C(=O)O (stereo not given)	-1.28% (inactive)	
CC(C)(C)c1ccc(CCOc2ncnc3ccccc23)cc1	-2.76% (inactive)	
CCCCCBr	0.886% (inactive)	
c1ccc2c(c1)-c1cccc3cccc-2c13		34.7 µM (active) and 30.6 µM (active)
c1ccc2sc(SNC3CCCCC3)nc2c1		53.9 µM (active)
O=C1CC[C@@]2(O)[C@H]3Cc4ccc(O)c5c4[C@@]2(CCN3CC2CC2)[C@H]1O5	0.2% [at 42.5 µM] (inactive)	
O=C(O)C(Cl)(Cl)Br	-0.18% (inactive)	
CCC(C)(C)c1ccc(O)c(C(C)(C)CC)c1		inactive
CC(C)[C@@H](C(=O)O[C@@H](C#N)c1cccc(Oc2ccccc2)c1)c1ccc(Cl)cc1		19.6 µM (active) and inactive
CCOC(=O)NC(O)C(Cl)(Cl)Cl (stereo not given)	3.12% [at 42.5 µM] (inactive)	
COc1ccc2c(c1OC)C(=O)O[C@H]2[C@@H]1c2cc3c(cc2CCN1C)OCO3	0.63% [at 42.5 µM] (inactive)	
CN1C(=O)CN=C(c2ccccc2)c2cc([N+](=O)[O-])ccc21	0.577% [at 42.5 µM] (inactive)	
O=[N+]([O-])c1cc(Cl)c(Cl)cc1Cl	9.26% (inactive)	
CN1CC[C@]23c4c5ccc(O)c4O[C@H]2[C@@H](O)CC[C@H]3[C@H]1C5	-2.43% (inactive)	
FC(F)OC(F)(F)C(F)Cl (stereo not given)	-0.56% (inactive)	
C=CCN1C[C@H](C)N([C@H](c2ccc(C(=O)N(CC)CC)cc2)c2cccc(OC)c2)C[C@H]1C	-1.24% [at 42.5 µM] (inactive)	
CCOP(=S)(OCC)SCSc1cc(Cl)ccc1Cl	-1.29% (inactive)	
CN(C)c1ccc(N=O)cc1		4.87 µM (active)
C=CC(C)(CCC=C(C)C)OC(=O)c1ccccc1N (stereo not given)	-3.09% (inactive)	
CCOC(=O)C1OC1(C)c1ccccc1 (stereo not given)	-0.954% (inactive)	
